Source: PubChem BioAssay
ALDH1A1 inh = inhibitors of human aldehyde dehydrogenase 1A1 | P00352 | 7.3% of 220,000 active | Potency, µM (top dose mostly 75.3 µM), inactives show at the top dose activity, negative = inhibition, most hits filed as inhibitors | Purified ALDH1A1, NADH fluorescence, propionaldehyde substrate | AID 1030;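 note: potency is the fitted concentration of half-maximal effect; plate controls were no enzyme wells and a reference inhibitor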
Target sequence (P00352 whole entry, looked up): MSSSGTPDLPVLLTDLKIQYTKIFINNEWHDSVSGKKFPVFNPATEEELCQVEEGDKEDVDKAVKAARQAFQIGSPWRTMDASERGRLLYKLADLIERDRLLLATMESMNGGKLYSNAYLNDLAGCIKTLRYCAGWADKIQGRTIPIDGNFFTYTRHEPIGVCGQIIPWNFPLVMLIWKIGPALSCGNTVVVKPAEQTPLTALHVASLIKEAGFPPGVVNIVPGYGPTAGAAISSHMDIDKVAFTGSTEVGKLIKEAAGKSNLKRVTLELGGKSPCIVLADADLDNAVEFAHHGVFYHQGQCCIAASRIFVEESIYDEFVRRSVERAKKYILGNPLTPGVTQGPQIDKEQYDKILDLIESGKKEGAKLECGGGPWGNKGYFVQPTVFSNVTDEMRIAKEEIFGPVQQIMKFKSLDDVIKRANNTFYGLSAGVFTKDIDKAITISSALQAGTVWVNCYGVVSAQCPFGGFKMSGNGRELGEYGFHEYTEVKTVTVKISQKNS
HPGD block = inhibitors of human 15-hydroxyprostaglandin dehydrogenase (HPGD) | P15428 | purified HPGD, NADH fluorescence kinetic, PGE2 substrate | Potency, µM, for inactives: top-dose activity change, negative = inhibition, usual class: inhibitors | 4.3% of 150,000 active; note: potency is the fitted concentration of half-maximal effect
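20 nM HPGD preincubated 15 min at room temperature with compound in 50 mM Tris-HCl pH 8, 0.01% Tween 20. Started with 1 mM NAD+ and 30 uM prostaglandin E2; NADH fluorescence (360/450 nm) read 5 times over 30-s intervals, last minus first.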
PNC inhibitor = blocks assembly of the perinucleolar compartment | 3.1% of 140,000 active | AID 2417 | activity change (PNC), negative = inhibition, % at 10 µM | PC3M PTB-GFP, PNC prevalence imaging, 16 h; hits give low values;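 active = readout at or below -70, meaning at least 70% loss of cells showing the perinucleolar compartment, a nuclear body marking cancer cells; inconclusive = readout between -30 and a set limit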;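 note: plate controls were DMSO wells for no effect and camptothecin positive control wells for full effect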
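Compounds are pinned in duplicate onto adhered PC3M cells stably expressing GFP-tagged PTB and incubated 16 h at 37 C. Cells are then fixed, nuclei stained with Hoechst, and PNC-positive cells counted.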
12-hLO inh = blocks human 12-lipoxygenase activity; P18054; purified 12-hLO, xylenol orange hydroperoxide absorbance; Potency, µM (highest dose often 57.1 µM), without a hit: at the highest dose activity change, negative = inhibition, hits mostly inhibitors; 0.12% of 150,000 active; AID 1452; active = well fitted inhibition curve with a large enough effect; inconclusive = small, poorly fitted or top-dose-only effect; note: potency is the fitted concentration of half-maximal effect; nearly all actives have a fitted effect of over 55% in size
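Purified human 12hLO (150 nM final) was preincubated with compounds for 15 min at room temperature in 25 mM Hepes pH 7.0, 0.01% Triton X-100, then reacted with 40 uM arachidonic acid for 30 min. Hydroperoxide was detected with ferrous iron/xylenol orange.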
LMNA splice mod = changes lamin A minigene splicing in HeLa cells. Potency, µM (series often up to 46.1 µM), for the others: top-dose ratio change, negative = inhibition, actives largely listed as inhibitors. HeLa LMNA splicing GFP/RFP minigene ratio, 48 h. 0.01% of 200,000 active; active = well fitted inhibition curve with a large enough effect in the signal ratio, with a control signal flat, not every such curve was filed as active; inconclusive = small, poorly fitted or top-dose-only effect, or effect the other way, or a change in a side signal; the % refers to the signal ratio; note: potency is the fitted concentration of half-maximal effect
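S3 HeLa cells stably expressing lamin A-EGFP splicing minigene plus DsRed2, 600 cells/well, 48 h compound exposure at 37C. Laser-scanning cytometry; analysed as GFP (500-530 nm)/RFP (575-640 nm) total intensity ratio; 0.5% DMSO vehicle.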
The depositor's hits bear a star; u = inconclusive; x = no result given; [ ] = remark or other dose. This is a sample that favours compounds with a hit; in the whole collection about 10% have one here. Unless noted, calls come from the whole dose curve; as a rule, active = well fitted inhibition curve with a large enough effect (not every such curve was filed as active); inconclusive = small, poorly fitted or top-dose-only effect, or another doubt; inactive = no such curve, though single readings can be large or run the other way. Unless noted, % is set by controls: 0 for no effect and ±100 for the full control effect.

SMILES	ALDH1A1 inh	HPGD block	PNC inhibitor	12-hLO inh	LMNA splice mod
Cc1nn(C)c(C)c1/C=C1/SC(=S)NC1=O	u	-28.6%	-7.6	-5.1%	-4.2%
C[C@H](NC(=O)c1nc[nH]c1C(=O)N[C@@H](Cc1ccccc1)C(=O)OCc1ccccc1)c1ccccc1	5.01µM*	x	x	x	x
CC(C)OC(=O)c1cn(-c2ccccc2)nc1-c1ccco1	11.2µM*	-24.2%	u	-9.2%	15.7%
CSc1nc(N)nc(SCC(=O)C23CC4CC(CC(C4)C2)C3)c1C#N	25.1µM*	-18.3%	-4.4	-2.0%	u
O=C1C=C(NCCO)C(=O)c2cnccc21	8.5%	-8.4%	x	-9.2%	x
CCOC(=O)c1cnc(SCCc2ccccc2)nc1N	-6.1%	-9.4%	60.8	6.5%	4.4%
COc1ccccc1NS(=O)(=O)c1ccc(Cl)c(NC(=S)NC(=O)C2CCCC2)c1	u	-8.1%	u	-29.6%	u
CN(C)C/C(Cl)=C(\Cl)c1ccccc1	7.08µM*	-22.7%	u	-1.0%	3.7%
N#Cc1c(NC(=O)Cn2c(=O)oc3ccccc32)oc(-c2ccccc2)c1-c1ccccc1	12.6µM*	u	27.7	-8.6%	-28.0%
Cc1ccc(C(=S)N2CCN(Cc3ccccc3)CC2)s1	14.1µM*	x	x	x	x
N#Cc1cc2c(nc1SCC(=O)N1CCCCC1)CCCCC2	22.4µM*	25.1µM*	13.4	-10.5%	u
C=Cc1c(C)/c2[n-]/c1=C\c1[n-]c(c(CC)c1C)/C=c1\[n-]c3c(c1C)C(=O)C(C(=O)[O-])C=3c1[n-]c(c(C)c1CCC(=O)[O-])\C=2.[Cu].[Na+].[Na+] (configuration not stated)	u	25.1µM*	x	u	u
Oc1ccc2ccccc2c1N=Nc1ccccn1	u	31.6µM*	14.7	u	u
Cc1cc(=O)[nH]c2nnc(SCC(=O)Nc3ccc(F)cc3F)n12	x	x	x	x	-7.0%[46 µM]
CCOC(=O)c1scc(-c2ccc(C)cc2)c1S(=O)(=O)Nc1cc(Cl)ccc1OC	x	x	x	x	9.1%[46 µM]
O=C(CCCN1C(=O)/C(=C\c2cccs2)SC1=S)Nc1ccc(C(=O)O)cc1	-7.7%	x	x	x	x
CC1CCN(C(=O)CSc2nnc(NC(=O)Nc3ccccc3)s2)CC1	x	x	x	x	-22.6%[46 µM]
COc1cc(OC)c2c(=O)c(-c3ccc4c(c3)OCO4)coc2c1	u	-3.4%	x	-1.8%	-5.6%
Cc1oc(-c2ccccc2F)nc1CS(=O)CC(=O)NCc1cccs1 (configuration not stated)	-2.6%	-5.9%	0.5	6.8%	-0.2%
O=C(/C=N\O)NCCCNCc1ccccc1	22.4µM*	-8.5%	u	-5.9%	-2.5%
O=C(O)c1ccc(S(=O)(=O)N(Cl)Cl)cc1	u	-8.3%	x	-1.3%	x
CCCN1Cc2cccc(C(=O)Nc3ccc(C)cc3)c2C1=O	20.1%	-13.0%	78.4	3.9%	11.5%
O=C(c1ccccc1)c1ccc(N2CCNCC2)cc1	28.2µM*	-6.1%	56.1	4.0%	1.7%
CCN1CCN(C(=S)Nc2cccc([N+](=O)[O-])c2)CC1	-0.2%	x	u	6.0%	u
COc1ccc(S(=O)(=O)N(C)CC(=O)Nc2c(F)cccc2F)cc1	u	-5.0%	-102.6*	-2.8%	-6.1%
O=C(O)CN1CCN(Cc2ccccc2)C1=O	1.5%	-3.4%	34.6	-3.1%	3.9%
O=C(CSc1nnc(COc2ccc(Cl)cc2)o1)N1c2ccccc2CCc2ccccc21	22.4µM*	1.6%	-17.0	-9.2%	u
N#Cc1c(C(F)(F)F)cc(-c2ccc(F)cc2)nc1SCC(=O)O	-3.7%	x	x	x	u
COc1ccc(/C=N/NC(=S)SC)cc1OC	10µM*	x	x	x	u
